Assay outcomes from PubChem.
SARS PLP yeast: SARS-CoV PLP inhibition in yeast; S. cerevisiae expressing SARS-CoV PLpro, growth rescue; Potency, µM (titrated, usually from 32.9 µM), hits mostly activators; 330,000 tested, 0.19% active; AID 485353; calls by dose curve; further: nearly all actives have a fitted effect of over 55% in size
MARV entry inh: Marburg virus entry inhibition; Marburg virus pseudotyped entry inhibition, cell reporter; Potency, µM (highest dose often 37.8 µM), most hits filed as inhibitors; 300,000 tested, 1.8% active; AID 540276; calls by dose curve; tested in HEK293 cells
Lassa entry inh: blocks Lassa virus binding to or entry into cells | AID 540256 | Lassa virus pseudotype entry inhibition, cell reporter | Potency, µM (series often up to 37.9 µM), hits mostly inhibitors | 300,000 tested, 1.2% active; calls by dose curve; tested in HEK293 cells; further: nearly all actives have a fitted effect of over 50% in size
HCV inhibitor: inhibitors of hepatitis C virus infection. Huh7.5.1 HCVcc-Cre infection, luciferase reporter, 44 h. Potency, µM (doses to about 41.8 µM), most hits filed as inhibitors. 340,000 tested, 3.4% active. AID 651820; active means well fitted inhibition curve with a large enough effect; inconclusive means small, poorly fitted or top-dose-only effect, or another doubt; inactive means no such curve, though single readings can be large or run the other way
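1,000 cells/well; 4 h culture; + compound; + HCVcc-Cre (~0.5 moi); 44 h; luciferase substrate, RT 15 min; read 15 sec.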
HCMV antiviral: blocks human cytomegalovirus replication | HFF cells, HCMV-luciferase reporter, 72 h; hits give low values | activity change, negative = inhibition, % at 57.5 µM | 410,000 tested, 4.5% active | AID 1259415; in the data active means activity change below about -60%; inconclusive means no clear call, values can overlap the other calls; inactive means above about -39%
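After 16 h attachment at 37C, HFF cells received test compound and HCMV-luciferase (1 PFU/cell); reporter luminescence read 72 h later, data normalized against buffer-only and known inhibitor Salinomycin.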
FMDV antiviral: antivirals against foot and mouth disease virus. FMDV antiviral cell-based qHTS. Potency, µM (series often up to 57.9 µM), hits mostly inhibitors. 410,000 tested, 1.2% active; calls by dose curve; tested in HEK293T cells; further: read-out not given here; nearly all actives have a fitted effect of over 45% in size
Numbers stand for hits; n = inactive; u = inconclusive; x = not tested or not shown; + = active, no number; ! = not confirmed by another sample. A selection: hits, their analogues and other compounds. The true share with any hit is near 8%.

SMILES	SARS PLP yeast	MARV entry inh	Lassa entry inh	HCV inhibitor	HCMV antiviral	FMDV antiviral
CCC1(C2CCN(C(=O)c3ccc(C)cc3C)CC2)NC(=O)N(CCc2scnc2C)C1=O (centres undefined)	x	x	x	x	x	n
O=C(O)CCCN=C1NC2(CCCC2)CC2=C1CCCC2	x	n	x	x	x	x
COc1ccc(NC(=O)c2cccc(S(=O)(=O)N3CCCCC3)c2)c(OC)c1	n	n	n	n	-69	n
Cn1cnc([N+](=O)[O-])c1Sc1nc(N)nc2c1ncn2C1OC(CO)C(O)C1O (centres undefined)	x	u	2.82µM	n	-76.3	u
COc1ccccc1CC(=O)Nc1ccc2nc(Nc3cccc(C(F)(F)F)c3)cc(C)c2c1	x	x	u	x	-67	u
CCc1ccc([C@H]2[C@@H]3C(=O)C[C@@H]4C(=O)N(C5CCCCC5)C(=O)[C@@H]4[C@@H]3CN2S(=O)(=O)c2ccc(C)cc2)cc1	x	x	x	x	n	n
CC(=O)Nc1ccc(Nc2nc(-c3sc(C)nc3C)cs2)cc1	n	n	u	u	n	31.6µM
Cc1ccc(OCc2cc(C(=O)N(C)CCc3ccccn3)no2)cn1	n	x	x	n	-62.9	n
CC(=O)N1CCCc2ccc(NS(=O)(=O)c3ccc(C)c(C)c3)cc21	n	n	u	u	n	n
O=C(CSc1ncccn1)N/N=C/c1ccccc1[N+](=O)[O-]	n	n	n	n	n	n
COc1cc(/C=N/NC(=O)CCC(=O)Nc2ccc(Br)cc2)ccc1O	n	n	n	n	n	n
C=CC[C@@H]1C=C[C@@H](Oc2ccc(OC)cc2)[C@@H](COC(=O)c2ccc(Br)cc2)O1	x	n	x	x	x	x
CC(C)Cc1nc2cc(NS(=O)(=O)N(C)C)cc(C(=O)N3CCN(c4ccccc4)CC3)c2n1C	x	x	x	x	x	n
Cc1ccc(CCNC(=O)c2ccc3c(c2)N(Cc2ccccc2)C(=O)c2ccccc2S3=O)cc1 (centres undefined)	x	n	n	x	n	n
CCC(C(=O)NCc1ccccc1Cl)n1c(=O)c2cccn2c2ccccc21 (centres undefined)	x	x	n	x	u	n
c1ccc(-c2nnc(NC3=NCCC3)o2)cc1	n	u	7.08µM	n	n	n
Cc1ccccc1C(=O)Nc1ccccc1OCc1cc(=O)n2ccccc2n1	x	x	u	x	n	n
O=[N+]([O-])c1ccc(C(O)CN2CCN(C/C=C/c3ccccc3)CC2)cc1 (centres undefined)	n	u	n	13µM	n	n
CC(=O)Nc1ccc(NC(=O)C(C)N2CCN(S(=O)(=O)c3ccc(C)cc3)CC2)cc1 (centres undefined)	n	u	u	n	n	n
COc1ccc(NC(=S)NC(=O)c2cncc(Br)c2)cc1	x	n	n	n	n	n
COc1ccc(N(CC(=O)Nc2c(C)n(C)n(-c3ccccc3)c2=O)S(=O)(=O)c2ccccc2)cc1OC	n	u	n	u	n	n
Cc1cc(C(=O)COC(=O)c2ccc[nH]c2=O)c(C)n1-c1ccc(F)cc1	n	u	n	n	n	n
CCOC(=O)c1c(NC(=O)C(c2ccccc2)c2ccccc2)sc2c1C1CCN2CC1	n	n	u	u	-65	n
Cc1ccc([N+](=O)[O-])cc1S(=O)(=O)NCC1COc2ccccc2O1 (centres undefined)	n	x	x	u	-67.7	n
Nc1nc2ncc(CNc3ccc(C(=O)NC(CCC(=O)O)C(=O)O)cc3)nc2c(=O)[nH]1 (centres undefined)	x	x	x	x	x	n
SMILES	SARS PLP yeast	MARV entry inh	Lassa entry inh	HCV inhibitor	HCMV antiviral	FMDV antiviral
Cn1c(=O)c2c(nc(Oc3ccc4c(c3)OCO4)n2Cc2ccc(F)cc2)n(C)c1=O	n	n	n	n	n	n
COc1ccccc1CNC(=O)c1nn(C)c2c1CS(=O)(=O)c1ccccc1-2	n	n	n	n	+	n
Cc1cc(O)c(C(C)C)cc1NC1=NS(=O)(=O)c2ccccc21	n	n	n	n	-72	n
COc1ccccc1NC(=O)Cn1cnc2c(nc3n2CCCCC3)c1=O	u	n	u	n	n	u
CC1CCC/C(=C\Nc2ccc(O)cc2)C1=O (centres undefined)	n	n	n	n	n	n
COc1cc(OC)c(NC(=O)Nc2ccc3c(c2)N(C)C(=O)c2ccccc2S3)cc1Cl	x	10µM	n	x	n	n
CC1CCCC(NC(=S)Nc2ccc(SC(F)F)cc2)C1C (centres undefined)	n	u	u	31.6µM	u	n
COCCn1c(C)cc(C2=NNC(=NC3CC3)SC2)c1C	n	0.316µM	0.316µM	u	-96.3	1.26µM
Cc1ccc(Nc2nc(-c3sc(C)nc3C)cs2)cc1	n	x	x	5.62µM	u	n
Cc1c(NC(=O)c2ccc(Cl)c([N+](=O)[O-])c2)cccc1-n1cnnn1	n	u	u	11µM	n	n
CCCS(=O)(=O)NCCc1sc2nc(-c3ccc(Cl)cc3)nn2c1C	x	x	u	x	-66	n
COc1ccccc1-n1cc(CN2CCC3(CCC(CNC(=O)c4ccccc4)O3)CC2)cn1 (centres undefined)	x	x	x	x	x	n
Fc1ccc(Nc2nc(SCc3ccccc3F)nc3ccccc23)cc1	x	x	n	x	-85.7	n
CCOc1ccc(-n2ccnc2SCC(=O)Nc2nc3ccc(C)cc3s2)cc1	x	x	n	x	n	n
Cc1noc(C)c1COC(=O)c1cc(C)n(-c2ccccc2)c1C	n	n	n	10µM	n	n
Cc1ccccc1N(CC(=O)NCc1ccco1)C(=O)CNS(=O)(=O)c1ccc(F)cc1	n	n	x	n	n	n
CC(C)(C)OC(=O)N1CCC(c2c(C(=O)N3CCN(c4ccccn4)CC3)cnn2-c2ccc(F)cc2F)CC1	x	x	u	x	n	n
CNc1ccccc1C(C)(C)c1cc(-c2cccc(OC)c2)no1	n	u	n	u	-82.7	u
Cc1cc(C(C)(C)C)ccc1OCCCCN1CCCC1	n	u	u	22µM	n	n
Cc1coc2c(C)c3oc(=O)c(CCC(=O)NCc4ccccn4)c(C)c3cc12	n	x	x	u	u	n
CCOC(=O)c1ccc(N=c2scc(C)n2CC)cc1	n	5.62µM	u	n	n	n
O=C(COc1ccc(Cl)cc1Cl)N/N=C/c1ccc[nH]1	n	x	x	6.3µM	n	n
Cc1ccc(S(=O)(=O)N2CCCc3cc(NS(=O)(=O)c4cc(F)ccc4F)ccc32)cc1	x	x	u	x	n	n
COCCCNc1ncnc2sc(C(=O)N3CCCCC3)c(C)c12	x	x	x	x	x	n
CC(C)C(C)NC(=O)COC(=O)c1cccc(C(=O)OCC(=O)NC(C)C(C)C)n1 (centres undefined)	n	x	x	n	n	n
S=C(NCc1ccccc1Cl)Nc1ccccc1Cl	n	x	x	n	n	n
COc1ccc(Cl)cc1C(=O)NNC(=O)CNC(=O)c1ccco1	n	x	x	n	-99	n
